Measurements as given in PubChem BioAssay AID1159580 (chemical genetic matrix, 2015).
The campaign covered roughly 5,500 compounds. About 2,000 (36%) were called active. Not shown: some 18% with an inconclusive outcome. Rule as the data show it: active = normalized growth mostly below about 0.91 (no sharp cut-off); inconclusive = no clear call, values can overlap the other calls; inactive = mostly above about 0.92. This is one part of the list.

Experiment: chemical genetic growth profiling, strain panel (AID 1159580);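 also: tested at 20 µM; growth read once vehicle control cultures reached saturation at 30 °C; 1 = growth at the plate median or of vehicle wells; lower values mean less growth of the strain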
Settings: S. cerevisiae deletion strains, growth OD
[1] = locus YAL013W, strain DEP1, stronger effect = lower value
[2] = locus YCL061C, strain MRC1 (second series), stronger effect = lower value
[3] = locus YDR150W, strain NUM1, stronger effect = lower value
[4] = locus YDR363W, strain ESC2, stronger effect = lower value
[5] = locus YER002W, strain NOP16, stronger effect = lower value
[6] = locus YNL175C, strain NOP13, stronger effect = lower value
[7] = locus YNL224C, strain SQS1, stronger effect = lower value

Measured: normalized growth

C=C(C)C1CC=C(C(=O)O)CC1 (stereo unspecified)
inactive: [1] 1.01 | locus YAL040C, strain CLN3, stronger effect = lower value 0.991 | [2] 1.01 | [3] 0.986 | [4] 0.961 | [5] 1.02 | locus YGR229C, strain SMI1, stronger effect = lower value 0.978 | locus YMR263W, strain SAP30, stronger effect = lower value 0.997 | locus YMR307W, strain GAS1, stronger effect = lower value 0.996 | [6] 1.01 | locus YNL197C, strain WHI3, stronger effect = lower value 1 | [7] 1.01 | locus YOR083W, strain WHI5 (second series), stronger effect = lower value 0.961 | locus YPL241C, strain CIN2, stronger effect = lower value 1

O=C(O)C1=CCNCC1
inactive: [1] 0.953 | locus YAL021C, strain ccr4, stronger effect = lower value 0.979 | locus YAL026C, strain drs2, stronger effect = lower value 1.02 | locus YAL030W, strain snc1, stronger effect = lower value 1.02 | locus YBL061C, strain skt5, stronger effect = lower value 1.01 | locus YBR009C, strain hhf1, stronger effect = lower value 1.03 | locus YBR023C, strain chs3, stronger effect = lower value 1.01 | locus YBR171W, strain sec66, stronger effect = lower value 1.01 | locus YBR231C, strain swc5, stronger effect = lower value 1.05 | locus YBR279W, strain paf1, stronger effect = lower value 1.01 | locus YCL011C, strain gbp2, stronger effect = lower value 1.01 | locus YCL016C, strain dcc1, stronger effect = lower value 1.02 | [2] 0.984 | locus YCL061C, strain MRC1, stronger effect = lower value 1.02 | locus YCL069W, strain vba3, stronger effect = lower value 1.01 | locus YCR088W, strain abp1, stronger effect = lower value 1.02 | locus YDL005C, strain med2, stronger effect = lower value 1.01 | locus YDL040C, strain nat1, stronger effect = lower value 1 | locus YDR001C, strain nth1, stronger effect = lower value 1.01 | locus YDR069C, strain doa4, stronger effect = lower value 1.03 | locus YDR137W, strain rgp1, stronger effect = lower value 0.985 | [3] 0.991 | locus YDR159W, strain sac3, stronger effect = lower value 1.02 | locus YDR195W, strain ref2 0.996 | locus YDR297W, strain sur2, stronger effect = lower value 1.01 | locus YDR334W, strain swr1, stronger effect = lower value 1.02 | locus YDR335W, strain msn5, stronger effect = lower value 1.02 | [4] 0.979 | locus YDR392W, strain spt3, stronger effect = lower value 0.98 | locus YEL003W, strain gim4, stronger effect = lower value 1.02 | locus YEL037C, strain rad23, stronger effect = lower value 1.01 | locus YEL061C, strain CIN8 (second series), stronger effect = lower value 1.01 | [5] 0.993 | locus YER015W, strain faa2, stronger effect = lower value 1.02 | locus YER016W, strain bim1, stronger effect = lower value 1.02 | locus YER111C, strain swi4, stronger effect = lower value 1.01 | locus YER155C, strain BEM2 (second series), stronger effect = lower value 1.05 | locus YFR010W, strain ubp6, stronger effect = lower value 1.02 | locus YGL167C, strain pmr1, stronger effect = lower value 1.02 | locus YGL173C, strain kem1, stronger effect = lower value 1.01 | locus YGL227W, strain vid30, stronger effect = lower value 1.01 | locus YGL240W, strain doc1, stronger effect = lower value 1.03 | locus YGL253W, strain hxk2, stronger effect = lower value 1.01 | locus YHR013C, strain ard1, stronger effect = lower value 1.02 | locus YHR027C, strain rpn1, stronger effect = lower value 1.02 | locus YHR030C, strain SLT2, stronger effect = lower value 1.04 | locus YHR079C, strain IRE1, stronger effect = lower value 1.05 | locus YHR142W, strain chs7, stronger effect = lower value 0.988 | locus YJL092W, strain hpr5, stronger effect = lower value 1.01 | locus YJL095W, strain BCK1 (second series), stronger effect = lower value 1.02 | locus YJL095W, strain BCK1, stronger effect = lower value 1.03 | locus YJL115W, strain asf1, stronger effect = lower value 1.02 | locus YJL129C, strain trk1, stronger effect = lower value 1.01 | locus YJL154C, strain vps35, stronger effect = lower value 1.01 | locus YJL164C, strain tpk1, stronger effect = lower value 1.01 | locus YJL166W, strain qcr8, stronger effect = lower value 1.01 | locus YJL187C, strain SWE1, stronger effect = lower value 1.01 | locus YJR066W, strain TOR1, stronger effect = lower value 0.961 | locus YJR075W, strain HOC1, stronger effect = lower value 0.978 | locus YKL160W, strain elf1, stronger effect = lower value 0.99 | locus YKR026C, strain gcn3, stronger effect = lower value 1.02 | locus YKR091W, strain srl3, stronger effect = lower value 1.01 | locus YLL001W, strain dnm1, stronger effect = lower value 1.01 | locus YLL026W, stronger effect = lower value 1.01 | locus YLL041C, strain sdh2, stronger effect = lower value 1.01 | locus YLR027C, strain aat2, stronger effect = lower value 1.01 | locus YLR113W, strain HOG1, stronger effect = lower value 1.06 | locus YLR221C, strain rsa3, stronger effect = lower value 1.02 | locus YLR258W, strain gsy2, stronger effect = lower value 1.04 | locus YLR262C, strain YPT6 (second series), stronger effect = lower value 1.01 | locus YLR320W, strain mms22, stronger effect = lower value 1.03 | locus YLR342W, strain FKS1, stronger effect = lower value 1.03 | locus YLR357W, strain rsc2, stronger effect = lower value 1.03 | locus YLR370C, strain arc18, stronger effect = lower value 1.02 | locus YLR384C, strain iki3, stronger effect = lower value 1.01 | locus YML120C, strain ndi1, stronger effect = lower value 1.01 | locus YMR058W, strain fet3, stronger effect = lower value 1.02 | locus YMR125W, strain sto1, stronger effect = lower value 1.02 | locus YMR129W, stronger effect = lower value 1.01 | locus YMR205C, strain PFK2, stronger effect = lower value 1.03 | locus YMR231W, strain pep5, stronger effect = lower value 1.01 | locus YNL071W, strain lat1, stronger effect = lower value 1.02 | locus YNL128W, strain TEP1, stronger effect = lower value 0.982 | locus YNL153C, strain GIM3, stronger effect = lower value 0.965 | [6] 0.994 | locus YNL183C, strain NPR1, stronger effect = lower value 0.958 | locus YNL209W, strain ssb2, stronger effect = lower value 1.01 | [7] 0.982 | locus YNL248C, strain rpa49, stronger effect = lower value 0.98 | locus YNL322C, strain KRE1 (second series), stronger effect = lower value 1.01 | locus YNL322C, strain KRE1, stronger effect = lower value 0.991 | locus YNR049C, strain mso1, stronger effect = lower value 1.02 | locus YOR001W, strain rrp6, stronger effect = lower value 1 | locus YOR070C, strain gyp1, stronger effect = lower value 1.02 | locus YOR080W, strain dia2, stronger effect = lower value 1.03 | locus YOR083W, strain WHI5, stronger effect = lower value 0.982 | locus YOR106W, strain vam3, stronger effect = lower value 0.986 | locus YOR231W, strain MKK1, stronger effect = lower value 1.04 | locus YOR265W, strain rbl2, stronger effect = lower value 1.01 | locus YOR270C, strain vph1, stronger effect = lower value 1.02 | locus YOR290C, strain snf2, stronger effect = lower value 1.01 | locus YPL051W, strain arl3, stronger effect = lower value 1.01 | locus YPL055C, strain LGE1, stronger effect = lower value 0.974 | locus YPL078C, strain atp4, stronger effect = lower value 0.991 | locus YPL106C, strain sse1, stronger effect = lower value 1.02 | locus YPL240C, strain hsp82, stronger effect = lower value 1 | locus YPL256C, strain CLN2, stronger effect = lower value 1.05
